Measured values: the supplement of paper PMC11732987, “Enantioselective OTUD7B fragment discovery through chemoproteomics screening and high-throughput optimisation” (Communications Chemistry, 2025)

Key:
Experiment in all cases: log2 ratio of Biotin-Ahx-Ub-VS probe labelling (fragment/DMSO); higher = less target engagement (more negative = stronger competition), active = hit call of the paper (q ≤ 0.05, log2 ratio ≤ -1)
Conditions in all cases: compound concentration: 200 uM; treatment time: 3 h
USP19 = molecular target: T1, USP19 (UniProt O94966)
T1 sequence (whole entry): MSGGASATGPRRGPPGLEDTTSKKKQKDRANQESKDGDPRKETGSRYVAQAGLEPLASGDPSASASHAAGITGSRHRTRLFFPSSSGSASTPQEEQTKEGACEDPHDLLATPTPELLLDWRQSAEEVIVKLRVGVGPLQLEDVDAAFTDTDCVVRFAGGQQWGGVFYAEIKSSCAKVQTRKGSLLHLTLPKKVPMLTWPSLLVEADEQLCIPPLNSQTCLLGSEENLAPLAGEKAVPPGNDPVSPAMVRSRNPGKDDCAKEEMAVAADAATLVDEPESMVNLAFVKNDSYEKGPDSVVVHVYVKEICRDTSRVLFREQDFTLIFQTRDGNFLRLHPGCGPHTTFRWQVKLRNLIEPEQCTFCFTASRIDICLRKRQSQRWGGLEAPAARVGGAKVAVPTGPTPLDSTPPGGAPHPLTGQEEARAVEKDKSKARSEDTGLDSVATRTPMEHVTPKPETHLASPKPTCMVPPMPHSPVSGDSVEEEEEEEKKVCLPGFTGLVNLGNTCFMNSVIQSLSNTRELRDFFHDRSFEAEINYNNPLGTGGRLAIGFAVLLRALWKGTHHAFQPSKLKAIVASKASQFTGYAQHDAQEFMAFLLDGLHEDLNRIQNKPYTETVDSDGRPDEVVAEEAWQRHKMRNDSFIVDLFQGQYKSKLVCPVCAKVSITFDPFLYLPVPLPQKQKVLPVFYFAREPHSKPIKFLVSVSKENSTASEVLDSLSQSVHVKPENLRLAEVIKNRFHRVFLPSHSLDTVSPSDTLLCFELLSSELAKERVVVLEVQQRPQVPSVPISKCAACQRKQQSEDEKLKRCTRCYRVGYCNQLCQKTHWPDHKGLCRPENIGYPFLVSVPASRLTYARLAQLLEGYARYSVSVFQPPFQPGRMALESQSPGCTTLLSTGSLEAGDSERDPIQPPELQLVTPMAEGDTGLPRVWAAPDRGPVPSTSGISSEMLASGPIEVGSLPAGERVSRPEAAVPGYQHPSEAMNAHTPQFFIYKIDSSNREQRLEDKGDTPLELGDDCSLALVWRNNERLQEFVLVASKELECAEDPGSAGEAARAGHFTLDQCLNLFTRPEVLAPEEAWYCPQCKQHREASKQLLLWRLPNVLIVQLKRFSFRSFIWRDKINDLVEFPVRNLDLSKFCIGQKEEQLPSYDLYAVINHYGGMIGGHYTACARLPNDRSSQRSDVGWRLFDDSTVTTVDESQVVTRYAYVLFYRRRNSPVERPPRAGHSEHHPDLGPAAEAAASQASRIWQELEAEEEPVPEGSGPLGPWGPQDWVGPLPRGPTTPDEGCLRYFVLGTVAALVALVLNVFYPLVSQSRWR
Procedure, shortened: (§1)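 HEK293T lysate in Tris/CHAPS/IGEPAL buffer with protease inhibitors (495 µg per sample) was given fragment at 200 µM or vehicle for 3 h, in triplicate. It then received Biotin-Ahx-Ub-VS at 0.5 µM final for 1 h. Labelled DUBs were NeutrAvidin-enriched, digested with LysC and trypsin, and run by diaPASEF LC-MS/MS. Values are average log2 fragment/vehicle ratios by unpaired t-test on global-median-normalised Spectronaut quantities of proteins with ≥2 unique peptides.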

USP24 = USP24 (UniProt Q9UPU5)
Sequence of USP24 (Q9UPU5 whole entry): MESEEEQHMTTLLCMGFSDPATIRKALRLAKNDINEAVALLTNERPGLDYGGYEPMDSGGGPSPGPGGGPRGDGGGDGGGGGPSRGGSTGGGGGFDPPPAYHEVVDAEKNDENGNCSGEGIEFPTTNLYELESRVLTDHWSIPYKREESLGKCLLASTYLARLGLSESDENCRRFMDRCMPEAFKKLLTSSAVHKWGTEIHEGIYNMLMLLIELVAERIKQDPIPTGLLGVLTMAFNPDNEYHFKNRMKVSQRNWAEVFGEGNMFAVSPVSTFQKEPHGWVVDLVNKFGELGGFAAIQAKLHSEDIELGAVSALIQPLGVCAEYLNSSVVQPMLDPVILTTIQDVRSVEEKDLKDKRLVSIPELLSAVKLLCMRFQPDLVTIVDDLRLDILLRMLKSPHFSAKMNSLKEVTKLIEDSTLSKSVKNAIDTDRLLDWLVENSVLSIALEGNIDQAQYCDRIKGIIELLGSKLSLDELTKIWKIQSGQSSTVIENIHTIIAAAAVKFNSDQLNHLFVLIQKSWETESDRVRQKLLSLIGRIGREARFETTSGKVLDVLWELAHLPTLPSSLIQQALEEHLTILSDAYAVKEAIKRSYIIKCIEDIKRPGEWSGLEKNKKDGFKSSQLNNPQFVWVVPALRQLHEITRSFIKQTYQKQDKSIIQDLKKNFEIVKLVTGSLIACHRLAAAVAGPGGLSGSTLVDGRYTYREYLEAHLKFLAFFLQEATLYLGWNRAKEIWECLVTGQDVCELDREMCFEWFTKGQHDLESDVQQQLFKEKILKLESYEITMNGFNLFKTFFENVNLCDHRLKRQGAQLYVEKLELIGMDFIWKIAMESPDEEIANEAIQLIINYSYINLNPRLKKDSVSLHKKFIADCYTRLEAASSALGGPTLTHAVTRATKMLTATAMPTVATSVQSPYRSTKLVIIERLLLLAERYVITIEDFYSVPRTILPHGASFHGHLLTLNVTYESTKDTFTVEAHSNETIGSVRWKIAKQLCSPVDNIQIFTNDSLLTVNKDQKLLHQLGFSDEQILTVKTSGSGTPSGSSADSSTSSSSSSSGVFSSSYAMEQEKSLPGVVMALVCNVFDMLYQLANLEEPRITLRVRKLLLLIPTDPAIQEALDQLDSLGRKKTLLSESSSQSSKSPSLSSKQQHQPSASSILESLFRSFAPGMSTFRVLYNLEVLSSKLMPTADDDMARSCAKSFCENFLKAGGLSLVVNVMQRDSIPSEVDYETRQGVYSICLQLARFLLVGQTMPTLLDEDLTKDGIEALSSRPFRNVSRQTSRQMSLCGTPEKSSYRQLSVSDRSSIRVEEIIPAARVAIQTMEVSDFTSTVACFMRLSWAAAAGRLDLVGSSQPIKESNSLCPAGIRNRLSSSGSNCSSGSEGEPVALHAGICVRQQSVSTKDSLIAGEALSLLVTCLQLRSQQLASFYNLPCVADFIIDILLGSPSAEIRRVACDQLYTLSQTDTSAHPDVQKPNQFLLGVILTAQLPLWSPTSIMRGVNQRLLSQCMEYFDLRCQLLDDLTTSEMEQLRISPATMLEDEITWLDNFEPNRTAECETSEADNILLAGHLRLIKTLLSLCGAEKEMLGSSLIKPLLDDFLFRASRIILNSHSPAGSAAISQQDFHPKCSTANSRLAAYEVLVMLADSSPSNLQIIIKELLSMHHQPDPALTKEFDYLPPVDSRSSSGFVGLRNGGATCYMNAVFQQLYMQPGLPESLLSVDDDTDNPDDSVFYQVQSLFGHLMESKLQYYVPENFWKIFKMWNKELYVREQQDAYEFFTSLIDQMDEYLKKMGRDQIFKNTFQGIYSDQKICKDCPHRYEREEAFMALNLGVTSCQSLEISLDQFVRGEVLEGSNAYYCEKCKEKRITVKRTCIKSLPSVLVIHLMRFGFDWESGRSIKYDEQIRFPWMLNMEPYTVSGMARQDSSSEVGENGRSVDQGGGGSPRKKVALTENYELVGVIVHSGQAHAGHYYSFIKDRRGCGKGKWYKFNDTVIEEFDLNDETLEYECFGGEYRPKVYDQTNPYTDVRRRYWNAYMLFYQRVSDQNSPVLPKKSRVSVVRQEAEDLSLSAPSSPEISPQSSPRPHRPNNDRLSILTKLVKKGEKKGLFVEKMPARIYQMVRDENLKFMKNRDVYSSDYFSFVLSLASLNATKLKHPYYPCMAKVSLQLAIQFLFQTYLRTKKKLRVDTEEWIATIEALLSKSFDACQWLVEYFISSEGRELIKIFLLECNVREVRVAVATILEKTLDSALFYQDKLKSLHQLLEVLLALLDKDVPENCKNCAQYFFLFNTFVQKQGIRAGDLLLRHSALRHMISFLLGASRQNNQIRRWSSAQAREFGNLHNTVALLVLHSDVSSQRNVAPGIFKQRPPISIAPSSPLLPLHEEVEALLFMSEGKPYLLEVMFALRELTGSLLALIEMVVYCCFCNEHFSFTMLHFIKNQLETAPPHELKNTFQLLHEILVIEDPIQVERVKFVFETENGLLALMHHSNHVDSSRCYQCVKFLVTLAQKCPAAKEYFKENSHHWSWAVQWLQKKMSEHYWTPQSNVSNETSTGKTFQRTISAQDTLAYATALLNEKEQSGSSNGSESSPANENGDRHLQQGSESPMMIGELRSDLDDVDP
Procedure, shortened: as §1

USP25 = molecular target: T2, USP25 (UniProt Q9UHP3)
T2 sequence (whole entry): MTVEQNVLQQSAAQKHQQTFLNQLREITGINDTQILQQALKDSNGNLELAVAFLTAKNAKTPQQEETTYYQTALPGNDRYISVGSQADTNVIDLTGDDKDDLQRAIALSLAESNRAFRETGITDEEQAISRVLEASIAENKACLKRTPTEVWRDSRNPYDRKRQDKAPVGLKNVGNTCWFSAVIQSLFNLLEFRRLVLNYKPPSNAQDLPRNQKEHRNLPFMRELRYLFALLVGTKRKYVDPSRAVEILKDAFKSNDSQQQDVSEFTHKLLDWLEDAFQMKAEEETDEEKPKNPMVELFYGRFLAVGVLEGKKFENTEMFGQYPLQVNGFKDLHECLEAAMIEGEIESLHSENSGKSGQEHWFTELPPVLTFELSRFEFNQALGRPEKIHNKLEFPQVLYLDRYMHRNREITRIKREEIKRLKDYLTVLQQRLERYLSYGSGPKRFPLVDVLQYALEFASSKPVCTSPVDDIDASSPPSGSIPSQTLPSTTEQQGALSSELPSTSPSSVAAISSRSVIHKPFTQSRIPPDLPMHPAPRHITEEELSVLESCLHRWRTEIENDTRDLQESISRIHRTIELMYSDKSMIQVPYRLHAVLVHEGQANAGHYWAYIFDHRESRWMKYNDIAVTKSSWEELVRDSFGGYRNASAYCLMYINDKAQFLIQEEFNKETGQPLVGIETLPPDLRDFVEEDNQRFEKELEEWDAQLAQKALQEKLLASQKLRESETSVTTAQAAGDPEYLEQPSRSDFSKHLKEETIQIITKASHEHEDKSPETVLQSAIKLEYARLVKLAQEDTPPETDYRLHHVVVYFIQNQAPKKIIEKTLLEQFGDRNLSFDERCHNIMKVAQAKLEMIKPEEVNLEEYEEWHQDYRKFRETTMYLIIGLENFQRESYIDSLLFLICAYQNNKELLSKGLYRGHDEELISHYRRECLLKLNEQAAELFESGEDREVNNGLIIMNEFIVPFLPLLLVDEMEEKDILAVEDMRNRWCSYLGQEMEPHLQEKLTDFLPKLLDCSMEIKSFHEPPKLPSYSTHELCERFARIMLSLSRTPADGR
Procedure, shortened: as §1

USP28 = molecular target: T3, USP28 (UniProt Q96RU2)
T3 sequence (whole entry): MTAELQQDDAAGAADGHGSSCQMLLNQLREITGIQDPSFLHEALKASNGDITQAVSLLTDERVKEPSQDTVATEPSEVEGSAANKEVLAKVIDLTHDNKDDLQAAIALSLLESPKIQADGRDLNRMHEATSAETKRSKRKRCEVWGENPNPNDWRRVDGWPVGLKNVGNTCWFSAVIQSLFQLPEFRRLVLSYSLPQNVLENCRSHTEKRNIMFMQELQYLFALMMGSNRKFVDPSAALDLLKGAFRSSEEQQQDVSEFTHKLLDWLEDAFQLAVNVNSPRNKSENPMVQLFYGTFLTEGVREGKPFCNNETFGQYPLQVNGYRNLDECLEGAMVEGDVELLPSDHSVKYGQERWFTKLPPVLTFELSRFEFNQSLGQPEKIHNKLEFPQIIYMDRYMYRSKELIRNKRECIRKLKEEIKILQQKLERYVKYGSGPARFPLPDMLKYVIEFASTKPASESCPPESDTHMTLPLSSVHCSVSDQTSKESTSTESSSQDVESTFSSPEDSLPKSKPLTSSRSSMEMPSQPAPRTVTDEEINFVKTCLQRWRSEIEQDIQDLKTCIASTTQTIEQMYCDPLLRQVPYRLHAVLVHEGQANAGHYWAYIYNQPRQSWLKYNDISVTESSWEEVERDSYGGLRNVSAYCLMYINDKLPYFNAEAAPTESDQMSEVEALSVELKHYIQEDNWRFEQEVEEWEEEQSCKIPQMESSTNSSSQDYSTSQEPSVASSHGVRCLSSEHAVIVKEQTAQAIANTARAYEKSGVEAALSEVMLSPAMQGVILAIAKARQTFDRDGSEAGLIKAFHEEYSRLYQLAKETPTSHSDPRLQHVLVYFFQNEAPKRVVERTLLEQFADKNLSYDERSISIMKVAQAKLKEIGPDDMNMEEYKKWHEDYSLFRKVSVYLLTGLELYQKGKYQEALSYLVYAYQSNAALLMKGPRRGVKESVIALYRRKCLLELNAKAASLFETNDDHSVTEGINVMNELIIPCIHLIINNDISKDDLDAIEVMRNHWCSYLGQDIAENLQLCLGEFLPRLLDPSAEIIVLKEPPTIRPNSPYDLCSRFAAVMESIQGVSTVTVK
Procedure, shortened: as §1

Measured: log2 ratio of Biotin-Ahx-Ub-VS probe labelling

CN(CCC(O)c1ccc(Br)cc1)C(=O)CCl (centres undefined)
inactive: USP19 -0.439 | USP24 -0.901 | USP25 -0.071 | USP28 -0.457
